The list is not random: actives were taken first. Their share in the collection is about 14%.
Giardia FBPA inh: inhibitors of Giardia lamblia fructose-1,6-bisphosphate aldolase; purified Giardia FBPA; 290,000 compounds, 0.71% hits; Potency, µM (titrated, usually from 59.6 µM), hits mostly inhibitors; further: nearly all actives have a fitted effect of over 55% in size
Target sequence (A8B2U2 whole entry, looked up): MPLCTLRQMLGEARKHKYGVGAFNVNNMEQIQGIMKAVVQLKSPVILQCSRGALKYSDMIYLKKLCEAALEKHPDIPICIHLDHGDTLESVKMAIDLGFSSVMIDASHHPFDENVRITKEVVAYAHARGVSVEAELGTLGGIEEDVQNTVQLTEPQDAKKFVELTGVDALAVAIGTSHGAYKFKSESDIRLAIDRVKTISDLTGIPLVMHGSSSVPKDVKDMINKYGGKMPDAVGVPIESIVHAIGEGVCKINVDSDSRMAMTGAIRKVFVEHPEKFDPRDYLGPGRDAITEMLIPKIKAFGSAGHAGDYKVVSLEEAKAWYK
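40 nM FBPA preincubated 10 min at RT with compound (up to 57.5 uM final), then substrate plus GAPDH/TPI/NAD/arsenate coupling and diaphorase/resazurin added. Fluorescence read after 20 min at RT, 525/598 nm.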
NS1 inh: influenza NS1 inhibition. Potency, µM (series often up to 46.1 µM). 270,000 compounds, 0.4% hits. AID 2326; calls by dose curve; further: actives are rising curves; nearly all actives have a fitted effect of over 50% in size
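OD600 was taken as the measure of yeast growth restored by compound in an NS1-expressing S. cerevisiae strain. Cells had been washed out of glucose medium and diluted 1:100 into galactose -URA medium, pH 6.0.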
Shiga toxin inh: inhibitors of Shiga toxin in Vero cells | Vero cells, Shiga toxin protein synthesis inhibition reporter | inhibition, % at 38.7 µM | 290,000 compounds, 9.2% hits | AID 2315; in the data active means inhibition mostly above about 28%, no sharp cut-off; inactive means mostly below about 43%
LmPK inhibitor: LmPK (Leishmania mexicana) enzyme inhibition | Potency, µM (highest dose often 57.5 µM), most hits filed as inhibitors | AID 1721 | 290,000 compounds, 0.37% hits | purified LmPK, Kinase-Glo ATP luminescence, 1 h
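0.1 nM LmPK, 0.5 mM PEP, 0.1 mM ADP; 50 mM imidazole pH 7.2, 7 mM MgCl2, 50 mM KCl; 1 h RT. Kinase-Glo luminescence readout, normalized to no-enzyme (full inhibition) and uninhibited wells.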
CHX counter: affects cycloheximide protein synthesis inhibition readout, counter-screen; cell reporter, cycloheximide protein synthesis inhibition counterscreen; max response, %; 300,000 compounds, 12% hits; in the data active means max response mostly above about 13%, no sharp cut-off; inactive means mostly below about 14%; further: read at 38.3 µM for the half of the compounds with a filed dose
A number is an active result; – = inactive; ? = inconclusive; · = not tested or not shown; + = active, no number; [ ] = dose if it differs, or a comment. Unless noted, the call rests on the fitted dose curve; in most records, active means well fitted curve in the direction sought with a large enough effect; inconclusive means small, poorly fitted or top-dose-only effect, or another doubt; inactive means no such curve, though single readings can be large; an effect the other way counts as inactive or inconclusive.

SMILES	Giardia FBPA inh	NS1 inh	Shiga toxin inh	LmPK inhibitor	CHX counter
Cc1ccc(/C=N/NC(=O)C(=O)N/N=C/c2ccc(C)o2)o1	–	·	–	–	–
O=C(O)c1csc(-c2cccs2)n1	–	·	–	–	–
C=CCn1cccc(C(=O)Nc2ccc(OC)cc2OC)c1=O	–	·	–	–	–
COc1cc(C)ccc1OCCOc1c(C)cccc1Cl	–	–	57	–	24
CCOc1ccc(-c2nc(-c3ccccc3)no2)cc1OCC	–	–	70	–	29
CCOC(=O)c1cn(-c2ccccc2)nc1-c1ccncc1	–	–	–	–	–
C(=N\Nc1nc2ccccc2[nH]1)/c1ccc2ncccc2c1	–	–	58	–	58
O=C(c1ccc([N+](=O)[O-])o1)N1CCc2ccccc21	–	–	38.2	–	13.9
COc1ccc(OCCCC(=O)Nc2ccc3c(c2)OCO3)cc1	–	–	–	–	–
Cc1ccc2nc(NC(=O)c3ccc(-c4nc5ccccc5s4)s3)sc2c1	–	–	86	–	51
CCOC(=O)c1ccc(NS(=O)(=O)c2ccc3oc(=O)[nH]c3c2)cc1	–	–	–	–	–
CCOc1ccc(-c2nnc(-c3cccs3)o2)cc1	–	–	130	–	45
COCCn1c(=O)cnc2cnc(OCc3ccccc3)nc21	–	·	·	·	·
CC(=O)Nc1sc(N/N=C/c2ccc(O)cc2)nc1-c1ccc(C)cc1	–	–	–	–	–
O=C(CNCc1ccccc1)Nc1ccc(F)cc1	–	–	–	–	34.6
Cc1ccc(CC(=O)NCc2ccc(F)cc2)cc1	–	·	–	–	11.4
O=C(Nc1cccc(-c2cn3ccccc3n2)c1)c1ccccc1	–	·	57	–	34
Cc1ccc(CNS(=O)(=O)c2ccc3c(c2)NC(=O)CS3)cc1	·	–	–	–	–
COc1ccc(-c2cnc(N)nc2-c2ccc(OC)cc2)cc1	–	–	–	–	–
O=S(=O)(NCC(O)c1ccccc1)c1ccc(-c2ccccn2)s1 (stereo not given)	–	–	–	–	–
CCN(CC)S(=O)(=O)c1cccc(N=NC2=C(O)CCCC2=O)c1	–	–	–	–	–
Cc1ccc(C(=O)CNc2cccc([N+](=O)[O-])c2)cc1	–	·	90	–	38
Cc1nnc(Nc2ccc3c(c2)ncn3C)c2ccccc12	–	–	–	–	–
COc1cccc2c(=O)n(CC(=O)Nc3ccccc3F)ccc12	–	–	23	–	27
Cc1c(OCc2ccccc2)cccc1OCc1ccccc1	–[12.9 µM]	–	–	–	21.1
SMILES	Giardia FBPA inh	NS1 inh	Shiga toxin inh	LmPK inhibitor	CHX counter
CN1CCCN(Cc2ccc(Cl)cc2Cl)CC1	20µM	–	–	–	–
C=CCn1c(C)csc1=Nc1ccc(C(C)=O)cc1	–	–	111	–	34
O=C(N/N=C/C=N/NC(=O)c1ccco1)c1ccco1	·	–	–	–	–
COC(=O)N/N=C/C1=CCC2CC1C2(C)C (stereo not given)	–	–	–	–	–
COc1cccc(NC(=O)CN(C2=NC3CS(=O)(=O)CC3S2)c2cccc(C)c2)c1 (stereo not given)	–	–	–	–	–
Cc1cccc(/C=C/C(=O)c2ccc(N3CCOCC3)cc2)c1	–	–	45	–	14
COc1cccc(C2=Nn3c(nnc3-c3cc(OC)ccc3OC)SC2)c1	–	·	–	·	–
COc1ccc(Nc2ncnc3c2oc2ccccc23)cc1	–	–	124	–	56
COc1ccc(-n2nc(C(=O)NCC(=O)NCCCN3CCOCC3)c3ccccc3c2=O)c(OC)c1	–	–	–	–	–
Cc1cc(C(=O)CSc2ccc3c(c2)OCCO3)c(C)n1C1CC1	–	–	92.0	–	66.8
COc1ccccc1CN1CC[C@@]2(CCCN(C(=O)c3cccc(F)c3)C2)C1	–	·	·	·	·
CCC1CCCCN1C(=O)c1ccc2nc(Cc3ccc(OC)cc3)oc2c1 (stereo not given)	·	–	77	–	35
CCc1nnc(NC(=O)c2ccc3c(c2)C(=O)N(C(C)(C)C)C3=O)s1	–	–	–	–	17
CCn1ncc(/C=C/C(=O)c2ccccc2)c1C	–	–	+	?	45
CCCN1C(=O)/C(=C/c2ccc(N3CCCC3)c(C)c2)NC1=S	–	–	50	–	19
CCCCCC[n+]1c(-c2ccccc2)csc1Nc1ccccc1	–	–	–	–	–
O=C(Cc1cccs1)Nc1ccccc1C(=O)O	–	?	–	–	20.9
CC1CCN(C(=O)/C=C/c2ccc(C(C)(C)C)cc2)CC1	–	–	21	–	39
Cc1nc2ccc(N=NC3=C(O)CCCC3=O)cc2s1	–	–	72	–	50
COc1ccc(OC)c(NC(=O)C(=O)NCCC2=CCCCC2)c1	–	–	–	–	–
c1ccc(Oc2ccc(-c3ccnc4ncnn34)cc2)cc1	–	–	–	–	–
COc1cc(CNc2ccccc2)c([N+](=O)[O-])cc1OC	?	–	·	–	–
O=C(N/N=C/c1ccccn1)c1ccc(Br)o1	–	–	44	–	19
Cc1ccc(CCC(=O)Nc2ccc(CC(=O)O)cc2)o1	–	?	–	–	–
C[C@@]12C(=O)OC(=O)[C@]1(C)[C@H]1CC[C@@H]2O1	–	·	·	·	·
SMILES	Giardia FBPA inh	NS1 inh	Shiga toxin inh	LmPK inhibitor	CHX counter
CC(Oc1ccccc1)C(=O)NC1=NCCS1 (stereo not given)	–	–	80	–	38
CN1/C(=C/C(=O)c2ccc(Cl)cc2)Sc2cc3c(cc21)OCO3	–	–	68	–	41
COc1ccc(NC(=O)c2sc3nc(N4CCOCC4)c4c(c3c2N)CC(C)(C)OC4)c(OC)c1	·	–	–	–	–
CC(=O)Oc1cccc(N2C(=O)C3C4C=CC(C4=C(C)C)C3C2=O)c1 (stereo not given)	–	–	–	–	–
CC(=O)c1cccc(NC(=S)N2CCN(S(=O)(=O)c3ccccc3)CC2)c1	–	–	–	–	9.7
CC(=O)N1CCC2(CCN(Cc3nccs3)CC2)CC1	–	·	·	·	·
CCc1ccc(-c2cc(C)no2)cc1S(=O)(=O)Nc1cc(C)on1	–	–	–	–	–
CC(=O)c1ccc(NC(=O)c2noc3c2CCCCC3)cc1	–	–	44	–	40
COc1ccc(OC)c(NC(=O)CCN2CCN(CCO)CC2)c1	–	–	–	–	–
CNc1c([N+](=O)[O-])cnn1-c1ccc(Cl)cc1Cl	–	–	–	–	–
Cc1ccc(N/N=C(/Sc2nnnn2-c2ccccc2)C(=O)c2ccccc2)cc1	–	?	–	–	–
Cc1ccc(NC(=O)NN2CCOCC2)cc1	–	–	–	–	16
CCOC(=O)c1c(C)[nH]c(C(=O)C(Cc2ccccc2)N(C)C)c1C (stereo not given)	–	–	–	–	20
Cc1c(Cl)c([N+](=O)[O-])nn1CC(=O)N1CCN(C23CC4CC(CC(C4)C2)C3)CC1	–	–	–	–	–
Nc1nc(-c2ccc(Cl)cc2)nnc1-c1ccc(Br)cc1	–	–	96	–	52
CCN(CC)CCCn1c(-c2ccccc2)nc2c(N3CCOCC3)nc(C)nc21	–	·	·	·	·

High-throughput results: PubChem, National Center for Advancing Translational Sciences (NCATS)
